Test results from the supplement of paper PMC13380429.

System: Vero E6 infected with SARS-CoV-2
Assay: inhibition of SARS-CoV-2 cytopathic effect; higher = more antiviral protection, active = above 15
Settings: 48 h

Measured: inhibition of SARS-CoV-2 cytopathic effect

C[C@]12CC[C@H](O)C[C@H]1CC[C@@H]1[C@@H]2C[C@@H](O)[C@]2(C)[C@@H](C3=CC(=O)OC3)CC[C@]12O [digoxigenin]
inactive: 1 nM -0.69% | 8.33 nM -0.54% | 100 nM -6.58% | 833.33 nM -10.3% | 10000 nM -14.1%

Cc1nnc(-c2ccc3occ(-c4ccc([S+](C)[O-])cc4)c3c2)o1 (stereo not given)
inactive: 1 nM 0.61% | 8.33 nM 0.11% | 100 nM -1.48% | 833.33 nM 1.56% | 10000 nM 8.77%

N[C@H]1C(O)O[C@H](CO)[C@@H](O)[C@@H]1O (mixture of isomers) [glucosamine]
inactive: 1 nM 3.44% | 8.33 nM 0.07% | 100 nM 2.73% | 833.33 nM 0.81% | 10000 nM 1.42%

O=c1c(-c2ccc(O)cc2)coc2c([C@@H]3O[C@H](CO)[C@@H](O)[C@H](O)[C@H]3O)c(O)ccc12 [puerarin]
inactive: 1 nM -2.73% | 8.33 nM -3.08% | 100 nM -2.16% | 833.33 nM 2.34% | 10000 nM -0.84%

NS(=O)(=O)c1ccc(C(=O)O)cc1 [carzenide]
inactive: 1 nM -1.83% | 8.33 nM -0.09% | 100 nM 0.05% | 833.33 nM 2.39% | 10000 nM -0.52%

NC1CCN(c2c(F)cc3c(=O)c(C(=O)O)cn(C4CC4)c3c2Cl)C1 (stereo not given) [clinafloxacin]
inactive: 1 nM 2.47% | 8.33 nM 0.61% | 100 nM -1% | 833.33 nM -0.8% | 10000 nM 0.5%
